Source: PubChem BioAssay (Broad Institute)
aSyn 5UTR act = Activators via SNCA 5'UTR binding, MLPCN; 7.1% of 300,000 active; AID 1814; alpha-synuclein 5'UTR reporter, activators screen; activity score, % (tested at 7.5 µM), hits read low; in the data active means activity score below about -60%
* marks the source's active call; other numbers are inactive results. The list is a sample of the results.

SMILES	aSyn 5UTR act
Cc1ccc(C(=O)N(CCN2CCCCC2)CC2CCCN(C3CCCC3)C2)s1 (configuration not stated)	-76.6*
O=C1NC(c2ccccc2Cl)=N/C1=C/c1ccco1	-142.1*
CCOc1ccc2nc(NC(=O)C3CCN(C(=O)c4ccco4)CC3)sc2c1	-98.5*
CSc1ccccc1C(=O)Nc1nc2ccccc2[nH]1	-132.9*
CCOC(=O)c1sc(NC(=S)NC(=O)C23CC4CC(CC(C4)C2)C3)cc1C	-103.9*
Cc1ccnc(NC(=O)CCNC(=O)c2ccccc2Cl)c1	-103.2*
CCc1ccccc1NC(=O)c1ccc(-c2csc(C)n2)cc1	-143.0*
O=C(c1cc2ccccc2oc1=O)N(c1ccccc1)C1C=CS(=O)(=O)C1 (configuration not stated)	-102.4*
CC(C)c1ccc2nc3sc(C(=O)N4CCc5ccccc5C4)c(N)c3cc2c1	-61.5*
COc1cccc(-c2nnc(NC(=O)C3CCCCC3)o2)c1	-96.2*
COc1cc2c(cc1NC(=O)c1cccc([N+](=O)[O-])c1)oc1ccccc12	80.9
Cc1cccn2c(=O)c3cc(C(=O)N4COCC4(C)C)sc3nc12	-97.4*
O=C(COc1ccccc1)Nc1ccc(Cl)cn1	-114.4*
O=C(Nc1ccon1)c1sc2cc(Cl)ccc2c1Cl	-84.3*
Cc1ccccc1OCC(O)Cn1c(=N)n(Cc2ccccc2)c2ccccc21 (configuration not stated)	113.2
COc1ccc2c(c1OC)C(=O)N1c3ccccc3C(=O)N(c3ccccc3F)C21 (configuration not stated)	60.6
CC(=O)/C(N=Nc1ccc2c(c1)OCO2)=C(\C)O	-244.8*
O=C1CCNc2cc3ccccc3cc21	77.7
Cc1cs/c(=N/C(=S)Nc2ccccc2)n1C	-114.5*
CC(=O)Nc1nc(-c2ccc3ccccc3c2)cs1	-143.1*
COc1ccc(/C=N/NC(=S)Nc2ccccc2)cc1	-71.5*
Cc1ccc(NC(=S)Nc2cccc3ccccc23)cc1	-65.3*
Cc1cc2nc(-c3cccnc3SCC(=O)NC(C)C)[nH]c2cc1C	-122.2*
CCc1ccc(NC(=O)c2cnc(SC)nc2C)cc1	-92.8*
COc1ccc2c(c1)C(=O)/C(=C/C=C/c1ccccc1)CC2	-115.3*
SMILES	aSyn 5UTR act
O=C(Nc1ccc2nc(C3CC3)n(Cc3ccccc3)c(=O)c2c1)C1CC1	-251.3*
Cc1cc(C)c2c(N)c(C(=O)N/N=C/c3cccnc3)sc2n1	-128.3*
COc1ccc(NC(=O)c2coc(C)c2)cc1	-115.2*
FC(F)(F)c1cc(-c2ccco2)nc(NCCc2ccccc2)n1	-92.2*
COc1ccc(-c2nc(C3CCCCC3)no2)cc1OC	-162.2*
Cc1cc(/C=C2/SC(=O)N(CC(=O)N3CCOCC3)C2=O)c(C)n1-c1ccccc1F	-143.2*
CC(C)c1ccccc1-n1c(SCC(=O)c2ccc3c(c2)NC(=O)CO3)nc2ccccc2c1=O	51.4
O=c1[nH]c2ccc(NCc3ccc(OCc4ccccc4Cl)cc3)cc2[nH]1	-79.6*
COc1cccc(C(=O)N/N=C(/c2ccccc2)c2ccccn2)c1	73.0
CCCCCCCn1c2c(c(=N)c3ccccc31)CCC2	79.4
O=C(Nc1ccc(N2CCN(C(=O)c3ccccc3F)CC2)cc1)c1cncc(Br)c1	-73.7*
Cc1cc(C)c2c(c1)C(=O)/C(=C/c1ccc(C(=O)O)cc1)CC2	-78.5*
COc1ccc(CN=C2Nc3ccccc3CS2)cc1	-84.7*
Cc1ccc(N=c2sc(C)c(C)n2C)cc1	-178.0*
O=C(c1cc(-c2cccc(Cl)c2)on1)N1CCOCC1	-171.0*
COc1ccc(NC(=O)c2cccs2)cc1O	-134.9*
CCn1nccc1C(=O)Nc1ccc(C(=O)OC(C)C)cc1	-163.0*
COCC1CCN(C(=O)c2cc(COc3ccccc3SC)on2)C1 (configuration not stated)	-79.2*
CCc1nnc2c3cnn(-c4ccccc4)c3ncn12	-183.2*
O=C(/C=C/c1ccc(F)cc1)NC(=S)Nc1ccccc1O	-209.9*
CC(=O)Nc1ccc(/C=C/c2nc3ccccc3[nH]c2=O)cc1	-82.6*
Cc1nc(C)c(-c2csc(Nc3ccc(F)cc3)n2)s1	-152.2*
O=C(Nc1ccc2c(c1)OCO2)OCc1ccccc1	-123.5*
Cc1ccc(C(c2cc(Cl)c3cccnc3c2O)N2CCN(C)CC2)cc1 (configuration not stated)	66.3
O=C(/C=C/c1ccc(Cl)cc1Cl)NC(=S)Nc1ccccn1	-223.9*
SMILES	aSyn 5UTR act
CCCOC1CCCN(C(=O)CCc2nnc(-c3ccc4c(c3)OCO4)o2)C1 (configuration not stated)	-73.4*
C=CCn1c(C)cc(C(=O)CSc2nc3ccccc3[nH]2)c1C	59.3
Cc1ccc(-c2nc3ccccc3[nH]2)cn1	-98.5*
Cc1ccc(OCC(=O)N/N=C/C=C/c2ccco2)c(Br)c1	-64.3*
O=c1c2ccccc2nc(COc2ccccc2)n1/N=C/c1ccco1	-85.5*
COc1cc(/C=N/NC(N)=S)ccc1OCc1ccc(C)cc1	-178.8*
CC(=O)C(Sc1nn(C)c(=S)s1)C(=O)Nc1ccccc1 (configuration not stated)	-99.2*
Cc1ccc(NC(=O)Nc2ccc(F)cc2)cc1Cl	-130.4*
O=C(Nc1ccncc1)c1ccc2ccccc2c1	-135.4*
CCCC(=O)N1CCCC(C(=O)c2cccc(OC(C)C)c2)C1 (configuration not stated)	-80.1*
Cc1ccc(NC(=O)c2cccs2)cc1[N+](=O)[O-]	-93.8*
CC(=O)NC(c1ccc(Cl)cc1Cl)c1ccc2cccnc2c1O (configuration not stated)	85.9
O=[N+]([O-])c1ccc(O)c2ncccc12	72.5
